Many of the other results were omitted from the sample, so hits are more common in it than they were.
Pol III holo inh – qHTS Assay for Inhibitors of DNA Polymerase III Holoenzyme System; hit rate 0.25% among 71,000; AID 603, 2007; Potency, µM (highest dose often 57.1 µM), inactives show top-dose activity change, negative = inhibition; reconstituted DNA polymerase III holoenzyme replication, biochemical; note: potency is the fitted concentration of half-maximal effect; % is set by controls: 0 for no effect and ±100 for the full control effect
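Reconstituted *E. coli* holoenzyme (0.35 nM Pol III, 1 nM beta, 154 nM SSB, 2 nM primase) was preincubated with compound for 15 min at RT. Synthesis on 1.4 nM ssM13Gori ran 35 min, then was stopped with PicoGreen/EDTA and read as dsDNA fluorescence.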
TsaE inh – qHTS Assay for Inhibitors of YjeE | purified YjeE enzyme, qHTS inhibition assay | Potency, µM | tRNA threonylcarbamoyladenosine biosynthesis protein TsaE (Escherichia coli (strain … | AID 605, 2007 | hit rate 0.05% among 71,000
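Fluorescence polarization of a BODIPY Texas Red–ADP probe (2 uM) bound to purified YjeE (10 uM) was read after 15 min room-temperature incubation with compounds. Loss of polarization marks inhibitors; ADP serves as titrated control.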
BRCT inh red – qHTS Assay for Inhibitors of BRCT-Phosphoprotein Interaction (Red Fluorophore); Breast cancer type 1 susceptibility protein (Homo sapiens), P38398; BRCT-phosphopeptide binding, red fluorescence polarization; Potency, µM (highest dose often 76.9 µM), without a hit: at the top dose activity change, negative = inhibition, most hits filed as inhibitors; hit rate 0.03% among 75,000; AID 892, 2007; note: % is set by controls: 0 for no effect and ±100 for the full control effect
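Rhodamine-labelled pBACH1 10-mer (100 nM) bound to BRCT domain (100 nM) at pH 7.3; compounds incubated 12 min room temperature, polarization read. Free peptide defines full inhibition; unlabelled decapeptide titrated as control.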
BRCT PPI green – qHTS Assay for Inhibitors of BRCT-Phosphoprotein Interaction (Green Fluorophore). Breast cancer type 1 susceptibility protein (Homo sapiens), P38398. BRCA1 BRCT-phosphopeptide binding, green fluorescence polarization. Potency, µM (series often up to 76.9 µM), without a hit: top-dose activity change, negative = inhibition, hits mostly inhibitors. hit rate 0.05% among 75,000;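 note: potency is the fitted concentration of half-maximal effect; plate controls were peptide without protein for full effect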
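Fluorescence polarization: His-tagged BRCT (~35 kDa BRCA1 C-terminus, 250 nM) bound to 100 nM fluorescein-labeled phosphorylated 10-aa BACH1 peptide, pH 7.3 phosphate buffer with DTT and Tween 20. Compounds incubated 12 min at room temperature; inhibition read as lowered polarization.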
IMPase inh – qHTS Assay for Identifying the Cell-Membrane Permeable IMPase Inhibitors; Inositol monophosphatase 1 (Rattus norvegicus), P97697; CHO-M1 cells, IP1 accumulation, HTRF TR-FRET ratio; inhibition (IP1 accumulation), % at 46.1 µM; 120,000 tested, under 10 active; active = well fitted curve in the direction sought with a large enough effect in the signal ratio, not every such curve was filed as active; inconclusive = small, poorly fitted or top-dose-only effect, or a change in a side signal; inactive = no such curve, though single readings can be large or run the other way; the % refers to the signal ratio;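 note: cells stimulated with carbachol in lithium chloride buffer; plate controls were DMSO basal wells for no effect and reference inhibitor wells for full effect; higher means more IMPase inhibition seen as more IP1 and lower FRET ratio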
Target sequence (P97697 whole entry, looked up): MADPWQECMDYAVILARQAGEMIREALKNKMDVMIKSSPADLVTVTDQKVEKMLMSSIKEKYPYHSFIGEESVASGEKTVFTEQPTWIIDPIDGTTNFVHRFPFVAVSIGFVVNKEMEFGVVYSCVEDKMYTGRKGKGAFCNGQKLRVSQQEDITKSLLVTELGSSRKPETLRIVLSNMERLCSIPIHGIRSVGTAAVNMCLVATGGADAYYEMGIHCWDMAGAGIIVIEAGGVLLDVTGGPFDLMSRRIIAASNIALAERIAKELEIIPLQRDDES
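Measured: the HTRF emission ratio (665/620 nm) plus the 620 nm donor channel, each fitted to the Hill equation to give AC50. Cells were CHO-M1 given compounds up to 46 uM and a 30 min carbachol stimulation at 37C.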
Hsp90 Hop PPI – qHTS Assay for Disrupters of an Hsp90 Co-Chaperone Interaction; AID 595, 2007; hit rate 0.44% among 71,000; Potency, µM (titrated, usually from 57 µM), for inactives: top-dose activity change, negative = inhibition; AlphaScreen TPR2A-His6 binding biotin-Hsp90 C-terminal peptide; active = well fitted curve in either direction with a large enough effect; inconclusive = small, poorly fitted or top-dose-only effect, or another doubt; note: potency is the fitted concentration of half-maximal effect; % is set by controls: 0 for no effect and ±100 for the full control effect
Numbers without * were called inactive; i = inactive; ? = inconclusive; · = no result shown; ! = a repeat was not active; [ ] = another dose, or the depositor's remark. Unless noted, calls come from the whole dose curve; as a rule, active = well fitted curve in the direction sought with a large enough effect; inconclusive = small, poorly fitted or top-dose-only effect, or another doubt; inactive = no such curve, though single readings can be large; an effect the other way counts as inactive or inconclusive.

SMILES	Pol III holo inh	TsaE inh	BRCT inh red	BRCT PPI green	IMPase inh	Hsp90 Hop PPI
C=C1CC[C@@H]2[C@](C)(CC[C@@H](O)[C@]2(C)CO)[C@@H]1C/C=C1/C(=O)OC[C@H]1O	-3.8%	i	·	·	·	?
O=C(O)c1cc(O)c2c(c1)[C@H]([C@H]1c3cc(C(=O)O)cc(O)c3C(=O)c3c(O[C@@H]4OC(CO)C(O)C(O)C4O)cccc31)c1cccc(O[C@@H]3OC(CO)C(O)C(O)C3O)c1C2=O (stereo partly drawn)	·	·	6.31µM*	-6.2%[3.08 µM]	·	·
[Cl][In]([Cl])[Cl]	31.6µM*	?	-2.2%	-0.8%	·	-1.0%
O=S(=O)(O)c1ccc2c(N=Nc3cccc4ccccc34)c(O)c(S(=O)(=O)O)cc2c1	-9.4%[11.4 µM]	i	-17.8%[15.4 µM]	-25.4%[15.4 µM]	·	-28.8%[11 µM]
Cc1ccc2nc(CSc3nnc(-c4ccco4)o3)cc(=O)n2c1	20µM*	i	-21.3%	-11.8%	12.7	-3.7%
O=C1c2ccccc2C(=O)c2c(O)c(O)cc(O)c21	·	·	39.8µM*	-21.2%	27.1	·
CN(C)c1ccc(C(=C2C=CC(=[N+](C)C)C=C2)c2ccc(N(C)C)cc2)cc1	39.8µM*	5.01µM*	-4.4%	-1.8%[3.08 µM]	·	?
COc1cc(-c2ccc(N=Nc3ccc4c(S(=O)(=O)O)cc(S(=O)(=O)O)c(N)c4c3O)c(OC)c2)ccc1N=Nc1ccc2c(S(=O)(=O)O)cc(S(=O)(=O)O)c(N)c2c1O	2.51µM*	50.1µM*	?	39.8µM*!	?	3.98µM*!
CCOC(=O)C1=C(C)NC(C)=C(C(=O)OC)[C@@H]1c1cccc(Cl)c1Cl	-14.6%[25.6 µM]	i	1.0%[34.4 µM]	0.0%[34.4 µM]	-1.9[20.6 µM]	9.0%[26 µM]
CCN(c1cccc(C)c1)S(=O)(=O)c1ccc(O)c(C(=O)O)c1	·	·	-1.2%	-0.7%	·	·
Cc1cc2nc3c(=O)[nH]c(=O)nc-3n(CC(O)C(O)C(O)CO)c2cc1C (stereo not drawn)	227.4%	i	-9.1%	12.6µM*!	-11.0	-6.0%
CCN(CC)c1ccc(/C=N/NC(=O)c2ccc(O)cc2)cc1	·	·	-1.8%	-0.7%	·	·
CN(C)CCCNc1cc(O)c2c(c1O)C(=O)c1ccccc1C2=O	?	i	?	-0.6%[15.4 µM]	·	?
COc1ccc(NC(=O)c2cnn3c(C(F)(F)F)cc(-c4ccco4)nc23)cc1OC	1µM*	i	-1.4%	-8.2%	6.5	-11.1%[11 µM]
Nc1c2ccccc2nc2ccccc12	39.8µM*	i	-0.3%	0.3%[3.08 µM]	·	-2.8%
COc1ccc(-c2cc3nc(-c4ccccc4)cc(N4CCC5(CC4)OCCO5)n3n2)cc1	-0.9%	i	-2.2%	-1.5%	-13.4	15.8µM*
FC(F)(F)c1cc(-c2ccccc2)nc(NCC2CCCO2)n1 (stereo not drawn)	1.3%	i	-0.9%	-2.9%	0.6	31.6µM*
COc1ccc(OC)c2c1C(=O)c1ccccc1C2=O	·	·	·	·	-1.8	·
O=[N+]([O-])c1ccc2c(N=Nc3ccc4ccccc4c3O)c(O)cc(S(=O)(=O)O)c2c1	-19.3%[11.4 µM]	7.94µM*	-3.2%[15.4 µM]	-1.9%[15.4 µM]	·	?
Cc1cccc(NC(=O)Nc2ccc(C#N)cc2)n1	25.1µM*	i	-1.3%	-4.1%	11.6	-1.9%
Cc1ccc2nc(CSc3nnc(-c4ccco4)n3-c3ccccc3)cc(=O)n2c1	-2.0%	i	0.4%	-0.9%	·	-1.3%
N#C/C(=C\c1ccc(O)c(O)c1)C(=O)NCCCNC(=O)/C(C#N)=C/c1ccc(O)c(O)c1	2.51µM*	i	-2.4%	-0.8%	23.2	2µM*
O=C(Nc1ccc2c(c1)OCO2)c1cnn2c(C(F)(F)F)cc(-c3ccco3)nc12	-2.0%	i	0.9%	-0.5%	11.0	-4.3%
Cc1nn(-c2ccc(S(=O)(=O)O)cc2)c(O)c1N=Nc1ccc(-c2ccc(N=Nc3ccc4c(S(=O)(=O)O)cc(S(=O)(=O)O)c(N)c4c3O)c(O)c2)cc1O.[Cu].[Cu]	1.26µM*	?	2.51µM*	6.31µM*	·	-16.1%[11 µM]
COc1ccccc1CNc1ccnc(-c2ccc(N(C)C)cc2)n1	-3.2%	i	3.0%	-1.8%	·	?
SMILES	Pol III holo inh	TsaE inh	BRCT inh red	BRCT PPI green	IMPase inh	Hsp90 Hop PPI
CC(C)(C)c1ccccc1NC(=O)c1cccnc1	31.6µM*	i	0.6%	-1.8%	3.5	-2.1%
COc1cc(NC(=O)CCN2CCN(c3ccccc3)CC2)cc(OC)c1	·	·	·	·	0.0	·
O=C1c2ccccc2-c2onc3ccc(NCCCn4ccnc4)c1c23	353.7%	25.1µM*	0.631µM*	0.794µM*	65.1	25.1µM*
Cc1cc(C)c(S(=O)(=O)Nc2ccccc2C(=O)O)cc1C	·	·	1.6%	0.6%	·	·
Cc1nc(N=Nc2cc(S(=O)(=O)O)c3cc([N+](=O)[O-])cc(S(=O)(=O)O)c3c2)c(COP(=O)(O)O)c(C=O)c1O	31.6µM*	i	-27.4%	?	?	-23.0%
CSc1nc(N)c2ncn([C@@H]3O[C@@H](COP(=O)(O)OP(=O)(O)OP(=O)(O)O)[C@@H](O)[C@H]3O)c2n1	-1.6%	i	1.0%	-0.9%	-2.1	-7.0%
CC(C)(C)c1ccc(-c2nnc3sc(-c4ccccn4)nn23)cc1	-10.5%	i	-0.5%	0.4%	-0.9	2µM*
COc1ccc2noc3c2c1C(=O)c1ccccc1-3	482.1%	i	-9.7%	3.16µM*	·	?
N#C/C(=C\c1ccc(O)c(O)c1)C(=O)Nc1ccccc1	-6.6%	i	-2.4%	16.3%	14.8	10µM*!
COc1cccc2c1C(=O)CC(c1ccccc1)O2 (stereo not drawn)	·	·	0.4%	-2.3%	1.0	·
CCN(CC)CC[n+]1ccc2c(C)c3[nH]c4ccccc4c3c(C)c2c1	3.98µM*	i	0.4%[15.4 µM]	-6.2%[15.4 µM]	·	1.5%[11 µM]
O=C1c2cccc(O)c2C(=O)c2c(O[C@@H]3O[C@H](CO)[C@@H](O)[C@H](O)[C@@H]3O)cccc21	-9.5%[11.4 µM]	i	-0.8%[15.4 µM]	-0.9%[15.4 µM]	·	-2.8%[11 µM]
CCCn1c(-c2ccc(F)cc2)nc2c(N3CCCN(Cc4ccccc4)CC3)nc(C)nc21	-2.9%	i	-3.7%	2.1%	·	-4.5%
COc1ccc(-c2cc(C(=O)N/N=C\c3cc(OC)c(OC)c(OC)c3)[nH]n2)cc1	·	·	1.6%	0.6%	·	·
C[C@H](NC(=O)/C(C#N)=C/c1ccc(O)c(O)c1)c1ccccc1	-8.1%	i	-1.4%	-2.0%	16.3	7.94µM*!
Cc1cccc(Nc2nn3c(=O)c4ccccc4nc3s2)c1	3.16µM*	i	2.2%	-0.3%	?	5.9%
Nc1c2c(nc3ccccc13)CCCC2	-10.0%	i	1.1%	3.7%	7.3	-2.9%

Source: PubChem
